Source: PubChem (The Scripps Research Institute Molecular Screening Center)
M1 antag: blocks human M1 muscarinic receptor; P11229; CHO-K1 hM1, Fluo-8 calcium fluorescence, ACh EC80 antagonist; inhibition, % at 3 µM; 360,000 tested, 1.3% active;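 active means percent inhibition above its own plate's cutoff, namely the mean of that plate's compound wells plus 3 SD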;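 further: peak over basal fluorescence ratio during 140 s after agonist addition; 0% = ACh EC80 plus DMSO and 100% = DMSO alone without agonist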
Target sequence (P11229 whole entry, looked up): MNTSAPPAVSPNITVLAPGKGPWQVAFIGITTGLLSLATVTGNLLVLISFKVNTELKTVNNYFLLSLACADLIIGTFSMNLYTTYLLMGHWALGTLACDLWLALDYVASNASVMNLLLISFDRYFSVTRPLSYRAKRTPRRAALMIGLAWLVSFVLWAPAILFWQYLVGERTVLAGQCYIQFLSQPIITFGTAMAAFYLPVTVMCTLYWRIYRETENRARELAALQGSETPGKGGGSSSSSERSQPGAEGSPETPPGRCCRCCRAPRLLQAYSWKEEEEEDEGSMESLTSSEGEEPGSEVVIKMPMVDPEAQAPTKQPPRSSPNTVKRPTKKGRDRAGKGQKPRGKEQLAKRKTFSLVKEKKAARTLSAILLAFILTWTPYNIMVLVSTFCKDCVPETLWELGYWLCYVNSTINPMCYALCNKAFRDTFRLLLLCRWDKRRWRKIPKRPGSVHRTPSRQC
M1 ag: activates human CHRM1 receptor. P11229. CHO-K1 hM1, Fluo-8 calcium fluorescence, agonist mode; 0% DMSO, 100% acetylcholine EC100. activation, % at 3 µM. 360,000 tested, 0.33% active. AID 588814;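 active means activation above the run's mean compound activation plus 3 SD, cut at about 16% in these data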;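 further: peak over basal fluorescence ratio within a 140 s kinetic read after compound addition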
CHO-K1 Ca antag: nonselective inhibitor or artifact in parental CHO-K1 cells | ATP-induced calcium, Fluo-8 fluorescence | inhibition, % at 3 µM | 360,000 tested, 0.6% active | AID 602250;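 active means inhibition above a per-plate cutoff, the plate's mean sample inhibition plus 3 SD, cut at about 24% in these data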;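 further: 0% = DMSO plus EC80 ATP and 100% = DMSO alone without ATP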
CHO-K1 Ca ag: M1 agonist counterscreen hit in parental CHO-K1 cells. Fluo-8 calcium fluorescence; scaled to maximal ATP response, vehicle zero. AID 602248. 360,000 tested, 0.48% active. activation, % at 3 µM; in the data active means activation above about 15%;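 further: untransfected CHO-K1 host cells lacking M1 receptor as counterscreen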
CHRM1 PAM: potentiates human M1 receptor response to acetylcholine; P11229; CHO-K1 hM1, Fluo-8 calcium fluorescence, ACh EC20; 0% = ACh EC20, 100% = maximal ACh; activation, % at 3 µM; 360,000 tested, 0.088% active; in the data active means activation above about 19%, passing the limit was not always enough
CHO-K1 Ca PAM: nonselective activator or artifact in parental CHO-K1 calcium assay; ATP EC20, Fluo-8 calcium fluorescence; 0% at ATP EC20, 100% at ATP max; activation, % at 3 µM; 360,000 tested, 0.02% active; AID 602247;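 active means activation above the run cutoff, the mean activation of all test compounds plus 3 SD, cut at about 40% in these data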;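 further: peak over basal fluorescence ratio in a 140 s read after ATP addition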
* marks the source's active call; other numbers are inactive results. In the library only some 2.3% were active in any assay of this set; here they are far more common.

SMILES | M1 antag | M1 ag | CHO-K1 Ca antag | CHO-K1 Ca ag | CHRM1 PAM | CHO-K1 Ca PAM
CCOc1ccc(NS(=O)(=O)c2ccc(NC(=S)NC(=O)CC(C)C)cc2)cc1 | 21 | 17* | 8 | 11 | 9 | 19
COCOc1cccc(CN2CCC2(C)C(=O)Nc2ccc3c(c2)OCO3)c1 (stereo not given) | 3 | -1 | -14 | 2 | 3 | 30
CC(=O)N1CCC(C(=O)Nc2cc(S(=O)(=O)N3CCCCC3)ccc2C)CC1 | 16 | -4 | 3 | 0 | -8 | -10
O=C(Nc1ccc(S(=O)(=O)N2CCCC2)cc1)C1CCN(S(=O)(=O)c2ccc(F)cc2)CC1 | 10 | 17* | 1 | 11 | -8 | -1
CCOC(=O)N1CCC(NC(=O)c2oc3c(F)cccc3c2C)CC1 | -2 | -5 | -19 | 1 | 5 | 11
CC(=O)Nc1ccc(C(=O)COC(=O)C2CC2)c(F)c1 | 0 | 5 | 28* | 0 | 10 | -30
Fc1ccc(NC(=S)NC2CCN(Cc3ccccc3)CC2)cc1 | 7 | -7 | -6 | 5 | -9 | 3
O=C(Nc1ccccc1)c1cc(S(=O)(=O)Nc2cccnc2)ccc1Cl | -20 | -1 | 17 | 0 | 9 | -20
CCCCC(=O)Nc1c2c(nn1-c1ccc(C)cc1)CS(=O)(=O)C2 | -1 | -1 | -7 | 0 | 5 | 3
Nc1nc2c(s1)CCc1ccccc1-2 | -4 | -7 | 12 | -1 | 2 | -12
CCC(=O)c1ccc(OCC(=O)Nc2cccc(S(=O)(=O)N(C)c3ccccc3)c2)cc1 | 56* | 3 | 8 | 17* | -26 | -12
CCOC(=O)[C@@H]1[C@H]2COc3ccccc3[C@@H]2N2C(=O)N(c3ccccc3)C(=O)[C@]12C | -4 | -4 | -7 | -1 | 6 | -2
CCCC1=NN2C(=N)/C(=C\c3cc(C)n(Cc4ccccc4)c3C)C(=O)N=C2S1 | 78* | 59* | -5 | 27* | -27 | -17
O=C(c1ccc(COc2ccc(Br)cc2)o1)N1N=C(C(F)F)CC1(O)C(F)F (stereo not given) | 33* | -7 | -23 | 4 | -25 | 7
Cn1c(SCC(=O)Nc2ccccc2)nc2c([nH]c3ccccc32)c1=O | 35* | -13 | 10 | 1 | -26 | 2
CCCC(=O)c1ccc(N2CCN(C(=O)c3cccs3)CC2)c(F)c1 | 42* | -3 | 11 | 15* | -23 | -11
c1ccc(Oc2ccc(-c3ccn[nH]3)cc2)cc1 | -3 | -3 | 2 | 1 | 2 | -18
CCCOc1ccc(C(=O)NCC(c2cccs2)N(C)C)cc1 (stereo not given) | 9 | -13 | 9 | 0 | -21 | 1
CCOC(=O)c1c(C)[nH]c(C)c1S(=O)(=O)NCc1ccccc1C | -14 | -4 | 4 | 0 | 7 | -7
CCN1CCN(C(=O)C(C)Sc2nnc3nc(C)cc(C)n23)CC1 (stereo not given) | -10 | -7 | -12 | 0 | 10 | 1
Cc1cccc(CN2C(=O)N/C(=C/c3ccc(C)s3)C2=O)c1 | -2 | -1 | -4 | 2 | 3 | 12
COc1ccc(OCC(=O)Nc2ccc(N3CCN(C(=O)c4ccccc4)CC3)c(Cl)c2)cc1 | 36* | 6 | 25* | 15 | -14 | -23
CC(C)c1nnc(SCC(=O)NCc2ccco2)n1C | -3 | 1 | 30* | 0 | 9 | -9
CC(C)(C)OC(=O)CNC(=O)c1nc[nH]c1C(=O)NCc1ccc(CNC(=O)OC(C)(C)C)cc1 | 34* | -2 | 17 | 12 | -24 | -19
O=[N+]([O-])c1ccc(CSc2nc3ccccc3o2)cc1 | -13 | -3 | 11 | -1 | 5 | -8
SMILES | M1 antag | M1 ag | CHO-K1 Ca antag | CHO-K1 Ca ag | CHRM1 PAM | CHO-K1 Ca PAM
O=C(CNC(=O)Cc1cccc2ccccc12)NCc1ccc(F)cc1 | -9 | -2 | -20 | 0 | 15 | 24
CC(=O)N/C(=C\c1ccccc1)C(=O)OCC(=O)Nc1ccc(C)c(S(=O)(=O)N(C)C)c1 | -9 | 1 | -9 | 4 | 4 | 12
CCc1ccc(CNC(=O)CCC(=O)N2Cc3cccc(OC)c3Oc3ncccc32)cc1 | -15 | -5 | -11 | 1 | 7 | 19
CC1(C(=O)NS(=O)(=O)c2ccccc2Cl)CCN1C(=O)C1(c2ccc(Cl)cc2)CCC1 (stereo not given) | -12 | -4 | 48* | -1 | 4 | -15
CCOC(=O)c1sc2nc(NC(=O)C3CC3)sc2c1C | -8 | -1 | -7 | 1 | 7 | 17
COc1ccc(Cc2nc3ccc(C(=O)NCCc4ncccc4C)cc3o2)cc1OC | -5 | -3 | -7 | 4 | -6 | 16
Cc1cc(C(c2ccc(O)cc2)c2cc(C)c(O)cc2C)c(C)cc1O | 9 | 42* | 4 | 11 | 9 | 31
COc1ccc(-n2nc(C(=O)NCC(=O)Nc3cccc(NC(C)=O)c3)c3ccccc3c2=O)cc1 | 10 | 0 | -6 | 3 | 0 | 2
COc1ccc2c(c1)c(CCNNC(=O)C(C)(C)C)c(C)n2C(=O)c1ccc(Cl)cc1 | 2 | -3 | -16 | 0 | 8 | 27
O=C(CC1CCCC1)Nc1ccc(Br)cc1 | 8 | -7 | -19 | 0 | -4 | 6
CCCN1C(=O)CC(=O)N=C1SCC(=O)Nc1ccccc1F | -1 | 6 | -13 | 18* | -2 | 0
CCOC(=O)C1CCN(c2ncnc3c(C)csc23)CC1 | 40* | 6 | 17 | 15* | -23 | -26
COc1ccc(N2CCN(C(CNC(C)=O)c3ccc4c(c3)OCO4)CC2)cc1 (stereo not given) | -5 | 1 | -4 | 0 | 15 | -14
O=P(O)(CCc1ccccc1)CN1CCCCC1 | 4 | -4 | 6 | 0 | -2 | 16
COc1ccc(-c2c(C(F)(F)F)nn(C)c2NC(C)=O)cc1 | -7 | -3 | 1 | 0 | 6 | 7
CCC(=O)Nc1nnc(Cc2ccccc2)s1 | 0 | -6 | -4 | 2 | 3 | 14
CN(C)S(=O)(=O)N1CCN(C(=O)c2ccc3c(c2)OCO3)CC1 | -6 | -3 | -1 | 3 | 4 | -6
COc1cccc(/C=N/Nc2snc(SC)c2C#N)c1O | 9 | 10 | 16 | 17* | -10 | 4
CC1CCN(CCc2nc3cc(NC(=O)NC4CCCCC4)ccc3n2C)CC1 | 36* | -8 | -1 | 0 | -19 | 8
CC(C)c1ccc(CNC(=O)C(=O)Nc2nccs2)cc1 | 8 | -5 | 16 | 0 | -5 | -11
COc1ccc(-c2cn(-c3ccccc3)c3[n+]2CCS3)cc1 | 40* | -10 | 0 | 0 | -25 | 10
